High-throughput results as filed in PubChem.
Most compounds without a hit are left out; they make up all but 4.5% or so of the library.
DAX1 inh-1 = DAX1 (NR0B1) inhibitors, primary screen, cell-based, HEK293, Gal4-DAX1, luciferase luminescence | Nuclear receptor subfamily 0 group B member 1 (Homo sapiens), P51843 | AID 504766, 2011 | inhibition, % at 6.75 µM | 0.99% of 340,000 active | HEK293 Gal4-DAX1 luciferase reporter;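 active = inhibition above the mean over all tested compounds plus 3 SD, cut at about 4.2% in these data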;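 also: 0% = DAX1-transfected cells with DMSO and 100% = empty-vector control cells with DMSO; inhibition shows as a rise in luminescence from relieved DAX1 repression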
hcDAF12 agonist = H. contortus DAF-12 nuclear receptor activators, primary screen, cell-based, luminescence, HEK293, lit1-tk-luc reporter | HEK293 hcDAF-12 lit1-tk-luc reporter; 0% DMSO, 100% Δ7-dafachronic acid | activation, % at 6.8 µM | 1.4% of 370,000 active | AID 652067, 2013;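 active = activation above the mean of all tested compounds plus 3 SD, cut at about 5.5% in these data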;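 also: 100% = response to 3 µM Δ7-dafachronic acid high control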
GAA850 FXN act = FXN promoter activators, primary screen, cell-based, luciferase luminescence, HEK293 lucGAA850 | HEK293 lucGAA850 FXN promoter luciferase reporter, 24 h; percent of 10 µM SAHA response | activation, % at 6 µM | 0.56% of 360,000 active;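 active = activation above the average of all compounds screened plus 3 SD, cutoff fixed separately per campaign, cut at about 7.5% in these data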;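 also: 0% = DMSO wells and 100% = 10 µM SAHA wells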
DAX1 inh-2 = DAX1 (NR0B1) inhibitors on StAR promoter, primary screen, cell-based, luminescence, SF-1 (NR5A1), full-length DAX-1. 1.1% of 370,000 active. AID 652010, 2013. HEK293T StAR-luciferase reporter, SF-1/DAX-1 repression relief. inhibition, % at 6.8 µM;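 active = inhibition above the mean over all tested compounds plus 3 SD, cut at about 3.6% in these data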;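 also: 0% = DAX-1 cells with DMSO and 100% = cells lacking DAX-1 with DMSO; higher inhibition means more luminescence from relief of DAX-1 repression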
ssDAF12 agonist = S. stercoralis DAF-12 nuclear receptor activators, primary screen, cell-based, luminescence, HEK293, GRIP1 co-expression, lit1-tk-luc; AID 652126, 2013; 1% of 370,000 active; HEK293 ssDAF-12/GRIP1 lit1-tk-luc reporter; % of 3 µM dafachronic acid response; activation, % at 6.8 µM; Nuclear hormone receptor DAF-12 (Strongyloides stercoralis);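 active = activation above the mean over all tested compounds plus 3 SD, cut at about 0.9% in these data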;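 also: 0% = DMSO-only wells and 100% = 3 µM delta7-dafachronic acid wells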
hgDAF-12 ag = H. glycines DAF-12 receptor agonists, primary screen, cell-based, luminescence, HEK293, GAL4 fusion, UAS-luciferase | HEK293 GAL4-hgDAF12 UAS-luciferase reporter, agonist luminescence; normalized to butyrate control | activation, % at 6.8 µM | 1.8% of 370,000 active | AID 687014, 2013;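 active = activation above a cutoff set at the mean of all screened compounds plus 3 SD, cut at about 10% in these data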;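 also: 0% = DMSO wells and 100% = sodium butyrate wells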
LXR ag = LXR agonists, Gal4 luciferase reporter, confirmation, counter-screen for hcDAF-12 agonist project, cell-based, luminescence, HEK293, H. contortus campaign | shares compounds with hcDAF12 agonist | 3,400 tested, under 10 active | AID 743027, 2013 | activation, % at 6.8 µM | HEK293 Gal4-LXR tk-luc reporter, 24 h; normalized: DMSO 0%, positive control 100%;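 active = mean percent activation of the reporter above a cutoff set as the average over tested compounds plus their standard deviation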
Target sequence (P55055 whole entry, looked up, the tested form may be a part): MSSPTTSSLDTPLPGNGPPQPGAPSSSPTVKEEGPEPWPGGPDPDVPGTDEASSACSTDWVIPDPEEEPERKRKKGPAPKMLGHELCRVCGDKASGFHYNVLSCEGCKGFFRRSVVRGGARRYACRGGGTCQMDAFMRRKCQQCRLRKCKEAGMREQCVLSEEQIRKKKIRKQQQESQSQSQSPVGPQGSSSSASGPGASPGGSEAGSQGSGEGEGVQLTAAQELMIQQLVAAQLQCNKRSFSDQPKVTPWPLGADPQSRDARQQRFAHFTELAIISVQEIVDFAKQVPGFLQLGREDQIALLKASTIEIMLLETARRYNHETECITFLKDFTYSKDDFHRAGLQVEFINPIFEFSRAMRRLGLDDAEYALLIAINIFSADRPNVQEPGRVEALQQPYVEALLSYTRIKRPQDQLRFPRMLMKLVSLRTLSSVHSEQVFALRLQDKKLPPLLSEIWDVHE
hcDAF12 conf = H. contortus DAF-12 receptor agonists, confirmation, cell-based, luminescence, HEK293, lit1-tk-luc, triplicate. shares compounds with hcDAF12 agonist. HEK293 hcDAF-12 lit1-tk-luc reporter; % of Δ7-dafachronic acid response. activation, % at 6.8 µM. 61% of 3,400 active. AID 743032, 2013;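 active = mean activation across triplicate tests above the threshold derived from the earlier primary screen, cut at about 5.5% in these data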;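 also: 0% = DMSO only wells and 100% = 3 µM Δ7-dafachronic acid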
Starred values were filed as active, the others as inactive; nt = no result shown.

SMILES	DAX1 inh-1	hcDAF12 agonist	GAA850 FXN act	DAX1 inh-2	ssDAF12 agonist	hgDAF-12 ag	LXR ag	hcDAF12 conf
FC(F)(F)c1nc2cc3nc4ccccc4[nH]c3cc2n1	3	7.6*	2	0	0	2	1	4
O=C(CSc1n[nH]c(-c2ccncc2)n1)NC1CCS(=O)(=O)C1 (configuration not stated)	1	-1	0	0	-1	-1	nt	nt
CCC(C(=O)Nc1ccccc1N1CCCC1)c1ccccc1F (configuration not stated)	nt	-2	nt	-1	-1	3	nt	nt
Fc1cccc2sc(Nc3nc4ccccc4s3)nc12	2	12*	5	1	0	0	1	11*
COc1ccccc1-n1cc2ccc([N+](=O)[O-])cc2n1	1	8.6*	6	0	0	10	1	6.6*
COc1ccc(/C=N\n2nnc3ccccc32)cc1	-4	9.1*	-4	4.2*	0.9*	8	1	7.7*
CCCCCCCCN1C(=O)[C@@H](CC(=O)N2CCN(C(=O)c3ccco3)CC2)C[C@@]2(C(=O)OC)C1=C[C@H](C(C)C)O[C@@H]2C1CC1	nt	0	nt	-2	-1	2	nt	nt
Cc1ccc(-c2nc3cccnc3s2)cc1NC(=O)c1ccco1	1	13*	2	2	0	9	0	4
C=CCN1CCN(C(=O)c2oc3ccccc3c2C)CC1	0	7.5*	1	0	-1	0	0	2
COC(=O)[C@]12C[C@H](CC(=O)NCc3ccc(C)o3)C(=O)N(CCc3ccc(OC)c(OC)c3)C1=C[C@H](C1CCCC1)O[C@@H]2C	nt	1	nt	0	-1	2	nt	nt
COc1cccc(-c2nc(N3CCN(C)CC3)c3ccccc3n2)c1O	1	7.8*	5	0	0	8	0	5
CSc1ccccc1OCc1cc(C(=O)NC2CCc3ccccc32)no1 (configuration not stated)	0	7.6*	-2	-1	-1	0	0	2
COc1ccc(OCc2cc(C(=O)N(C)Cc3nnc(C)o3)no2)c(Cl)c1	1	6.6*	4	1	0	10	1	3
Nc1c2c(nc3cccc(Cl)c13)N(c1ccccc1)CC2	1	7.2*	-1	0	1.1*	0	0	7.4*
COc1ccccc1C(=O)n1ccc2ccc(-c3ccc4ccn(Cc5ccccc5)c4c3)cc21	nt	1	nt	-2	-1	-1	nt	nt
O=C(NNC(=S)NC(=O)c1ccccc1[N+](=O)[O-])c1ccccc1Cl	-1	7.2*	1	0	-1	4	0	0
O=C(NCc1cc2ccccc2[nH]1)C1CCC(=O)N(CCCN2CCCC2=O)C1 (configuration not stated)	2	6.9*	-1	0	0	2	0	5
CC1CCCC(C)N1CCCNC(=O)CN1C(=O)c2cccnc2Oc2ccc(Cl)cc21 (configuration not stated)	4	-2	0	1	-2	-1	nt	nt
N=c1oc2cc(O)ccc2cc1C(=O)Nc1nc2ccccc2s1	3	7.2*	-1	1	-1	1	2	11*
CCCC[C@H](C(=O)N(C)c1cccc(OC)c1)[C@@H](O)c1ccc(Cl)cc1	nt	-3	nt	-1	-1	-3	nt	nt
COC(=O)c1cccc(C(=O)Nc2ccc(C)cc2)n1	0	7.1*	2	3	1.0*	8	0	7.5*
O=C(OCC(=O)N1CCCCC1)c1c[nH]c2ccccc12	0	1	4	1	-1	3	nt	nt
COC(=O)[C@]12C[C@H](CC(=O)N3CCCC3)C(=O)N(Cc3ccco3)C1=C[C@H](C(C)(C)C)O[C@@H]2C	nt	-1	nt	-1	-2	0	nt	nt
Cc1cc(C)n2nc(-c3ccc(Br)cc3)cc2n1	4.7*	14*	6	2	1.5*	11*	1	11*
Cc1ccc(F)cc1C(=O)N(Cc1ccccn1)CC1CCCO1 (configuration not stated)	nt	2	nt	-1	-1	0	nt	nt
SMILES	DAX1 inh-1	hcDAF12 agonist	GAA850 FXN act	DAX1 inh-2	ssDAF12 agonist	hgDAF-12 ag	LXR ag	hcDAF12 conf
COCCCN1C(=O)[C@H](CC(=O)NCCc2ccccc2OC)[C@]2(C(=O)OC)CCCCC=C12	nt	-2	nt	0	-1	3	nt	nt
Brc1cccc(-c2nnc(-c3ccccc3)o2)c1	4	11*	2	3.9*	1.6*	10*	2	11*
CCCCn1cnc2c(oc3nc4c(cc32)CCCC4)c1=O	0	8.3*	2	3	0	11*	1	4
O=C(CCc1ccccc1)N[C@H]1[C@H](OC(=O)c2ccco2)CCC[C@]12C(=O)N(Cc1ccccc1)c1ccccc12	nt	-2	nt	-1	-2	-4	nt	nt
Cc1ccc(-c2cc(C(=O)n3cnc4ccccc43)c3ccccc3n2)cc1C	1	8.1*	4	3	1.5*	7	0	4
CC(C)(C)SCCNC(=O)c1ccccc1	3	2	7	2	0	7	nt	nt
CCCCCCCCN1C(=O)[C@@H](CC(=O)NCc2cccc(C(F)(F)F)c2)C[C@@]2(C(=O)OC)C1=C[C@H](C(C)C)O[C@@H]2C1CC1	nt	-2	nt	0	-1	0	nt	nt
CCCCNC(=O)C[C@H]1C[C@@]2(C(=O)OC)C(=C[C@H](C(C)C)O[C@@H]2C2CC2)N(Cc2ccc(Cl)cc2Cl)C1=O	nt	2	nt	0	0	-2	nt	nt
CNC(=S)N/N=C1\C(=O)c2cccc3cccc1c23	0	11*	2	0	0	2	0	9.7*
CC1(C)Oc2ccc(C(=O)NC3CCCC3)cc2NC1=O	nt	0	nt	1	-1	-1	nt	nt
C=CCN1[C@H](CC(C)C)COc2cc(N3CCCC3)ccc2S1(=O)=O	nt	-2	nt	-1	0	-2	nt	nt
COc1ccc(OCc2cc(C(=O)NC3CCOC(C)(C)C3)no2)c2ccccc12 (configuration not stated)	3	7.9*	3	4.1*	2.1*	6	0	8.0*
O=C(Nc1ccccc1)Nc1nnc(-c2cccs2)s1	0	6.6*	0	1	0	4	0	0
